# A number with no mark means an inactive call. No rule for the calls is given here.
# Biological target: Pantothenate synthetase (Mycobacterium tuberculosis (strain ATCC 25618 / H37Rv)) (UniProt P9WIL5)
# Test: Recombinant Mtb pantothenate synthetase (PanC) inhibitors, coupled enzyme, confirmatory (AID 375);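 also: 0% = full reaction with vehicle and 100% = no enzyme background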
# Conditions: coupled enzyme assay; at 10 µM, stronger effect = higher value
# Pantothenate synthetase (Mycobacterium tuberculosis (strain ATCC 25618 / H37Rv)), sequence (P9WIL5 whole entry, looked up): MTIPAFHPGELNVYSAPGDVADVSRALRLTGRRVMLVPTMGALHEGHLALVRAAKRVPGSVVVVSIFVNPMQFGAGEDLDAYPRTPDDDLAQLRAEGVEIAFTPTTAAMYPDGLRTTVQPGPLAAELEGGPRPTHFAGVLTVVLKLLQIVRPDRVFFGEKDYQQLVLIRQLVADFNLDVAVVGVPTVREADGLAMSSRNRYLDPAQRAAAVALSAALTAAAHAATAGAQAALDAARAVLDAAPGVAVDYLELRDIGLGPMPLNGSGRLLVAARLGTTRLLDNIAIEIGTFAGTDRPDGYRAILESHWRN
row,SMILES,inhibition [%]
1,COc1cccc(C2C(C(=O)c3ccc(C)o3)=C(O)C(=O)N2CCCN(C)C)c1 (stereo not given),0
2,CCN(CC)C(=O)C1CCC(CNS(=O)(=O)c2cccc3cccnc23)CC1 (stereo not given),0
3,Nc1nnnn1NCc1cccc(OCc2ccccc2)c1,0
4,CCN1CCN(c2ncc(C(=O)N3CCN(c4ccccc4OC)CC3)c3ccccc23)CC1,3
5,Cc1cc(NC(=O)CSc2nnc(C3CC3)n2C)no1,0
6,CC(C)(O)C1=NOC(c2ccccc2)C1 (stereo not given),0
7,Cc1nnc(SCCn2c(N3CC(C)CC(C)C3)nc3c2c(=O)n(C)c(=O)n3C)s1 (stereo not given),0
8,C/C(N)=C(/C#N)C(=O)COC(=O)c1cc(C)n(-c2ccc(F)cc2)c1C,2
9,COc1ccccc1C(=O)Nc1ccc(S(=O)(=O)N2CCCC2)cc1,4
10,CCCC(=O)Nc1ccccc1-c1nnn(CC(=O)Nc2ccc(OCC)cc2)n1,0
11,CCOC(=O)N1CCC(N(C(=O)Nc2ccc(Cl)c(Cl)c2)C(C)CC)CC1 (stereo not given),4
12,O=P(O)(O)c1ccccc1OCCOCCOc1ccccc1P(=O)(O)O,4
13,CCCCNC(=O)OCCNC(=O)NC,0
14,COC(=O)c1cc(S(=O)(=O)N2CCC(C)CC2)ccc1F,6
15,CCCC1CCC(C(=O)Nn2c(C)nc3ccccc3c2=O)CC1 (stereo not given),8
16,CS(=O)(=O)N1CCN(CC2CC3C=CC2C3)CC1 (stereo not given),8
17,CCOC(=O)C1CCCN(C(=O)c2cc(=O)c3ccccc3o2)C1 (stereo not given),5
18,O=C(Nc1ccc(N2CCOCC2)cc1)c1cccc(S(=O)(=O)N2CCCC2)c1,0
19,CCCCN(Cc1cc2cc(OC)ccc2[nH]c1=O)C(=O)c1ccccn1,1
20,O=C(CN1C(=O)c2cccc3cccc1c23)Nc1ccccc1C(=O)NCc1ccco1,0

row,SMILES,inhibition [%]
1,N#Cc1cc2sc3nnc(-c4ccncc4)n3c2cc1C#N,0
2,Cn1c([N+](=O)[O-])cnc1COC(N)=O,0
3,Cn1cnc2c1c(=O)n(Cc1cccc(Br)c1)c(=O)n2C,1
4,O=C(Nc1cnn(Cc2ccc(Cl)cc2Cl)c1)c1noc2c1CCCC2,4
5,CCN(CC)C(=O)C1=C(C)NC(=O)NC1c1c(F)cccc1Cl (stereo not given),0
6,Nc1nonc1-c1noc(CCCCCN2C(=O)c3ccccc3C2=O)n1,4
7,CCOC(=O)c1ccc(NC(=O)CC2SC(=NC)N(C)C2=O)cc1 (stereo not given),2
8,COc1cc(C2N3CC4(C)CN2CC(C)(C3)C4)ccc1O (stereo not given),0
9,Cc1ccc(S(=O)(=O)NC(=O)c2cc(C)n(CCCn3ccnc3)c2C)cc1,2
10,COc1ccc(C)cc1S(=O)(=O)N1CCN(Cc2ccccc2)CC1,11
11,Cc1cc(-n2c(C)cc(C(=O)CSc3nnnn3-c3ccc(Cl)cc3)c2C)no1,7
12,CC/C(O)=C(/C#N)c1nnc2n1CCCCC2,5
13,CCCNC(=O)c1c(N)n(-c2cc(OC)cc(OC)c2)c2nc3ccccc3nc12,8
14,CCc1nc(N[C@@H](Cc2c[nH]c3ccccc23)C(=O)O)c2oc3ccccc3c2n1,13
15,Cc1nc2cc(C(=O)O)ccc2n1-c1ccc(F)cc1F,2
16,O=C(C1CCCN(S(=O)(=O)c2cccnc2)C1)N1CCN(c2ccccn2)CC1 (stereo not given),0
17,O=C(CSc1nnc(-c2cnccn2)n1Cc1ccco1)c1ccc(Cl)cc1,0
18,COCCNS(=O)(=O)c1cc(F)ccc1OC,0
19,C=C(c1cccc2ccccc12)P(=O)(O)O,2
20,O=C(NCCC1=CCCCC1)C1CCN(S(=O)(=O)c2cccc3nsnc23)CC1,10

# Source: PubChem BioAssay
